Drawing on ChEMBL document CHEMBL4513216, “Probing the Open Global Health Chemical Diversity Library for Multistage-Active Starting Points for Next-Generation Antimalarials” (ACS Infect Dis, 2020), this text covers INHIBITION for 53 compounds.

Molecules are shown by their SMILES. The campaign covered roughly 69,000 compounds. About 8,600 (12%) showed an effect of 50% or more. The sample as a whole holds a higher share of strong results than the screen did.

The test system of the test is Plasmodium berghei. Kind of test: Screen against P. berghei liver stage (PbLuc), transformed with Luciferase, at 10uM. Particulars: tested at 10 uM. The class given is functional, HepG2.
Take `Cc1cc(C(=O)N2CCCC(n3cncn3)C2)on1` (stereo not drawn): the INHIBITION is reported as -23.9%.

`Cn1ccc(C(=O)N2CCOC(c3ccc(C(N)=O)cn3)C2)n1` (stereo not drawn): the INHIBITION was 22%. The result for `CN(C)CCOCc1cncc2c1CCN(C1CCOC1)C2` (stereo not drawn) reads -2.27%; that for `CC(=O)N1CCC2(CC1)CN(C)C(=O)C[C@H]2C(F)(F)F`, 2.79%; that for `O=c1cc(CNCc2ccc3c(c2)OCO3)nc2ccc(Br)cn12`, 28%. In the case of `CN(C)Cc1ccnc(C2CCCN2Cc2ccncc2)n1` (stereo not drawn) it was 40.4%; in that of `CS(=O)(=O)N1CC[C@@H]2OC(COCC(=O)N3CCCC3)CC[C@@H]21` (stereo partly drawn), -8.94%; in that of `CS(=O)(=O)c1snnc1C1CCN(Cc2ccncc2)CC1`, 67.7%. In the case of `Cc1cnc(N2CCc3cc(C(=O)O)c(N(C)C)nc3CC2)nc1` it was 31.2%; in that of `O=C(O)CCc1cc2n(n1)CCN(Cc1ccc3[nH]ccc3c1)C2`, -15.7%; in that of `Cc1ncc(CN2CCN(C(=O)N(C)C)[C@@H]3CS(=O)(=O)C[C@@H]32)cn1`, 31.6%.

In the case of `CC(C)c1nnc(CN2CCCC3(CC2)CN(C)C(=O)O3)o1` (stereo not drawn), the INHIBITION is given as 23.9%. `Cc1nn(C)c(N(C)C)c1CNCCOc1ccc2c(c1)OCO2`: the INHIBITION is -20.893%. The result for `Cc1nc(-c2ccccc2)nc2c1CCN(Cc1nccn1C)CC2` reads 75.6%; that for `COc1ccc(-n2nc(C3CC3)nc2CCn2cnnn2)cc1`, 52.5%; that for `CCN1CCC2(CCN(c3ncccn3)CC2)C1=O`, -12.2%.

In the case of `Cc1nc(NCCN2CCCC2=O)cc(C2CN(C)CCO2)n1` (stereo not drawn), the INHIBITION worked out at -17.9%.

`COC(=O)c1sc2cccc(F)c2c1CNC(=O)C1CCCO1` (stereo not drawn): the INHIBITION is -1.37%. In the case of `CCC1CCC(CNC(=O)c2c[nH]c(=O)c(Cl)c2)CC1` (stereo not drawn), the INHIBITION is 4.35%. The result for `NC(=O)c1cc(CC2CCCN(c3cnccn3)C2)ncn1` (stereo not drawn) reads -32.7%; that for `CCOCCCn1c(NC(=O)c2cc(C)no2)nc2ccccc21`, 5.7%. In the case of `CCC(O)CNc1nccc(-c2ccc(C)nc2C)n1` (stereo not drawn) it was -8.9%; in that of `CC(NC(=O)N1CCC(n2cncn2)CC1)c1ccc(F)cc1` (stereo not drawn), 17.4%; in that of `Fc1ccc(-c2nc(CN3CCn4c(nnc4C4CC4)C3)co2)cc1`, -21.7%.

In the case of `CC(C)Cc1cc(CNC(=O)c2ccccc2C2CCNC2)no1` (stereo not drawn), the INHIBITION is listed as 68.4%. The result for `CCN(Cc1cnn(C)c1)C[C@H]1CC[C@@H](Cc2ccc(OC)nc2)O1` reads -22.3%; that for `CCc1ncncc1C(=O)N1CCCN(Cc2ccccc2C)CC1`, 19.6%. Take `CNC(=O)C1(CCCc2ccncc2)CCCCN1` (stereo not drawn): the INHIBITION is reported as -4.51%.

In the case of `CCCc1ccc(OCCNCc2ccco2)c(OC)c1`, the INHIBITION was 1.71%.

Turning to `Cc1cc(-c2nn(C)c(Cl)c2CN2CCOC(C(=O)O)C2)no1` (stereo not drawn), the INHIBITION is 17.6%. In the case of `COc1ccc(C(C)NCc2ccc(OC)c(OC)c2OC)cc1F` (stereo not drawn) it was 67.1%; in that of `OC(c1ccccn1)C1CCN(Cc2cc3n(n2)CCCNC3)CC1` (stereo not drawn), 51.2%; in that of `CCCOC1CCCN(c2ncnc3c2CCN(C(=O)C2CC2)C3)C1` (stereo not drawn), 49.9%. The result for `CCc1nc(NCc2ccccn2)c2c(n1)c(C)nn2C` reads 42.1%; that for `CCOc1cc2c(cc1CN1CCC3(CC1)CNC(=O)C3)CCC2`, 39.4%. In the case of `O=C(c1cccnc1)N1CCN(CC2CC2)c2ncccc2C1` it was -18.4%. As to `COc1ccc(CN2CC(O)CN(C(=O)c3ccccc3)CC2=O)cc1` (stereo not drawn), the INHIBITION is listed as 23%. With `COc1ccccc1CCNC(=O)CC1(Cn2cnnn2)CCCCC1`, the INHIBITION is recorded as 48.2%. In the case of `CC(C)[C@H](NS(C)(=O)=O)C(=O)NCc1cc(-c2ccco2)n[nH]1` it was 23.4%; in that of `OCc1ccccc1CNCC1CNc2ccnn2C1` (stereo not drawn), -17%. Consider `CC(NC(=O)c1ccoc1)c1ccc2c(c1)CCC(=O)N2` (stereo not drawn), for which the INHIBITION is -6.14%. In the case of `CCN1CCOC(CNCc2ccccc2OCC(=O)N(C)C)C1` (stereo not drawn) it was 12.8%; in that of `Cc1cc(NCc2ccccc2CN2CCCCC2)n2ncnc2n1`, 54.4%. As for `O=S1(=O)CCN(CCCc2ccc(Cl)cc2)CC1`, the INHIBITION is given as 15%. Take `CC(C)N(C)S(=O)(=O)N(C)Cc1ccc2c(c1)OCO2`: the INHIBITION was 54.3%. For the compound `Cc1ccccc1OC1CCN(CC(=O)Nc2cn(C)nc2C)CC1`, the INHIBITION was 17.3%. With `CCn1nc(C)c(CCNC(=O)C2CCCN(C(=O)COC)C2)c1C` (stereo not drawn), the INHIBITION is reported as -13.6%. The result for `CN(C)CCOCc1cncc2c1CCN(C(=O)C1CCOCC1)C2` reads 55.4%; that for `Cn1cncc1C(=O)N1CCOC2(COCCN(CC3CC3)C2)C1` (stereo not drawn), -8.23%; that for `CNc1cc2c(nn1)CCN(C(=O)c1ccccc1-n1cccn1)C2`, 36.8%. Consider `CNC(=O)CN1CCC(NC2CSCCc3ccccc32)CC1` (stereo not drawn), for which the INHIBITION came to -18.9%. The result for `Cn1cc(C(=O)NCc2cn3c(n2)CN(CC2CCCC2)CC3)cn1` reads -2.17%; that for `CNc1ncc(CN(C)C(=O)c2cccc(CC3CCNCC3)c2)cn1`, 19.1%.
